E coli growth-1 = E. coli growth inhibition; Escherichia coli growth, OD600, 23 h; active compounds read low; OD600 absorbance (test concentration not listed); AID 1053175; actives 0.21% (n = 330,000);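 active means OD600 absorbance below the run mean of sample wells minus 3.6 SD, in any replicate, cut at about 0.56 in these data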
E coli growth-2 = reduces bacterial viability in AddAB counter-screen. E. coli V3065 growth, OD600 absorbance, 18 h. inhibition, % at 11.9 µM. actives 0.27% (n = 330,000);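 active means inhibition above the campaign's mean inhibition across all tested compounds plus 3 SD, cut at about 9.9% in these data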;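 further: uninfected addAB+ strain grown without phage in ampicillin broth; 0% = DMSO wells and 100% = ciprofloxacin 0.95 µg/ml wells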
Tat transport = blocks Tat-dependent protein export in E. coli. E. coli MC4100 TorA-mCherry Tat export, fluorescence. inhibition, % at 10 µM. actives 0.036% (n = 340,000);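 active means mean replicate inhibition at least 50% and at least half of replicates individually reaching 50%; inconclusive means only one of the two criteria met; inactive means neither criterion met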;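 further: exported cargo escapes ClpAP degradation while cytoplasmic cargo is degraded and loses fluorescence; 0% = median of neutral control wells and 100% = median of NaSCN control wells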
phage Ecoli inh = E. coli growth loss with phage present | growth absorbance | inhibition, % at 11.9 µM | actives 0.26% (n = 360,000) | AID 651602; in the data active means inhibition above about 11%
AddAB inh = less growth of phage-infected E. coli with AddAB. E. coli expressing H. pylori AddAB, absorbance growth. inhibition, % at 11.9 µM. actives 0.29% (n = 330,000). AID 435030; in the data active means inhibition above about 12%;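 further: 0% = vehicle wells of infected cells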
Active calls of the source: *; ? = inconclusive; . = no result shown. Rows were chosen to be rich in hits. Some 0.51% of all compounds tested hit in one or more screens of this group.

SMILES | E coli growth-1 | E coli growth-2 | Tat transport | phage Ecoli inh | AddAB inh
OC(CNCC1CCCO1)Cn1c2ccc(Cl)cc2c2cc(Cl)ccc21 (stereo not given) | 0.545* | 0.5 | -0.1 | 0.8 | 3.1
COCC1=C(C(=O)OC(C)OC(=O)OC(C)C)N2C(=O)C(NC(=O)C(=NOC)c3csc(N)n3)C2SC1 (stereo not given) | 0.283* | . | . | . | .
COc1ccc(CC(C)=NNC(=S)Nc2ccccc2F)cc1 | 0.708 | . | . | . | .
CCOC(=O)Oc1c(OC)cc(C(=O)OC2CC3CN4CCc5c([nH]c6cc(OC)ccc56)C4CC3C(C(=O)OC)C2OC)cc1OC (stereo not given) | 0.704 | . | . | . | .
OC(c1cc(C(F)(F)F)nc2c(C(F)(F)F)cccc12)C1CCCCN1 (stereo not given) | 0.424* | 0.9 | 0.5 | 6.4 | -2.1
CCCCCCN=C1CC(C)(C)CC(=O)/C1=C(\O)CCC | 0.685 | . | . | . | .
O=C(NN=C/C(Cl)=C/c1ccccc1)c1ccccc1F | 0.675 | . | . | . | .
CCn1cc(C(=O)O)c(=O)c2cnc(N3CCN(C(=S)NC(=O)c4ccc(OC)cc4)CC3)nc21 | 0.429* | 5.7 | 1.4 | 0.6 | 7.0
C=CCOC(=O)C1=CC(c2ccc(Br)cc2)CC(OCc2ccc(CO)cc2)O1 (stereo not given) | 0.69 | . | . | . | .
Cc1c(C=NO)sc2ccccc12 | 0.67 | . | . | . | .
COC1OC2O[C@@]3(C)CCC4C(C)CCC(C1C)[C@@]24OO3 (stereo not given in full) | 0.357* | . | . | . | .
Cn1ccc2ccc(C3=CC(=O)CC(c4ccc(F)cc4)C3)cc21 (stereo not given) | 0.719 | . | . | . | .
CCN(Cc1ccccc1)c1ccc(C=NN=C(N)N)cc1 | 0.502* | . | . | . | .
C#CCOCCOCCOCCNc1nc(N2CCN(C(=O)CCCCCCCCCCNC(=O)C(CO)n3cc(CCCCCN)nn3)CC2)nc(N2CCN(C(=O)CCCCCCCCCCNC(=O)C(CCC(=O)O)n3cc(CCCCCN)nn3)CC2)n1 (stereo not given) | 0.632 | . | . | . | .
CC(=O)Oc1c(I)cc(I)cc1C(=O)Nc1ccc(Cl)cc1 | . | 11.9* | -10.1 | 7.8 | 10.7
O=C1c2cccnc2-c2ncccc21 | 0.707 | 0.6 | -1.7 | 1.9 | 0.0
Nc1nonc1-n1nnc(C(=O)NN=Cc2cccs2)c1-c1ccc2c(c1)OCO2 | 0.67 | . | . | . | .
CCCCC1CN=C(N)N1CCc1cccc(F)c1 (stereo not given) | 0.667 | . | . | . | .
CC(=O)NNC(=S)NC(=O)c1ccccc1 | 0.397* | 1.4 | -27.6 | -2.9 | 0.0
C=CCn1c(O)c(N=Nc2ccccc2)c2ccccc21 | . | -3.8 | -0.8 | 3.6 | -1.5
[O-]C1=N[N+](=Cc2ccccc2Cl)CC1 | 0.707 | . | . | . | .
N/C(=N\N=Cc1ccc(F)cc1)NN=Cc1ccc(F)cc1 | 0.417* | . | . | . | .
CCN(CC)c1ccc2cc(-c3nc4ccccc4[nH]3)c(=O)oc2c1 | 0.671 | 0.0 | 2.5 | . | 0.3
Cc1ccccc1Nc1nc(NCc2ccco2)c2ccccc2n1 | 0.49* | 6.7 | -10.2 | -1.3 | 2.7
Cc1ccc(OCc2cc(C(=O)NCc3cn4ccccc4n3)no2)cc1C | 0.639 | 2.2 | 1.6 | 3.7 | 4.4
SMILES | E coli growth-1 | E coli growth-2 | Tat transport | phage Ecoli inh | AddAB inh
O=C(Nc1cccc2ccccc12)c1ccc([N+](=O)[O-])o1 | 0.624 | 7.9 | -13.2 | 3.1 | 4.9
COc1ccc(C2CC(=O)C=C(c3ccc4c(c3)OCCO4)C2)cc1 (stereo not given) | 0.696 | . | . | . | .
C=CCSC(=S)NC1CCS(=O)(=O)C1 (stereo not given) | 0.502* | -1.9 | -21.5 | 2.7 | 3.7
Nc1nc(Nc2cccc(F)c2)nc2ccccc12 | 0.466* | 0.7 | 7.3 | 5.8 | 1.6
O=C1c2ccccc2NC(c2ccc(-c3ccccc3F)o2)N1O (stereo not given) | 0.647 | 11.6* | -8.6 | 8.6 | 9.9
Cc1cccc(C(=O)CC(=O)c2cc(Cl)ccc2O)c1 | 0.472* | -3.5 | 3.4 | . | -4.7
c1c(CC2CCCC2)nnn1CC1CCC(C2CCC(Cn3cc(CC4CCCC4)nn3)O2)O1 (stereo not given) | 0.705 | . | . | . | .
O=C(NCc1ccccc1)C1=CC(C2CC2)CC(OCc2ccc(CO)cc2)O1 (stereo not given) | 0.722 | . | . | . | .
NS(=O)(=O)c1ccc(N=Nc2c(O)ccc3ccccc23)cc1 | 0.686 | 1.4 | -0.9 | 1.6 | 1.7
Cc1nn(C(C)C(=O)NC2C(=O)N3C(C(=O)O)=C(CSc4nnnn4C)CSC23)cc1Cl (stereo not given) | 0.431* | 0.4 | -16.3 | 5.8 | -0.7
COc1c(N2CC3CCCNC3C2)c(F)cc2c(=O)c(C(=O)O)cn(C3CC3)c12 (stereo not given) | 0.0575* | . | . | . | .
COc1ccc(C(=O)NNC(=S)NC(=O)c2ccco2)cc1 | 0.444* | -1.1 | 3.3 | -1.6 | 1.9
O=c1c2ccccc2oc2ccccc12 | . | . | . | 2.8 | .
CS(=O)(=O)c1ccc(C(O)C(CO)NC(=O)C(Cl)Cl)cc1 (stereo not given) | 0.376* | . | . | . | .
Cc1ccc2nc(SCC(=O)NN=Cc3ccc(C(=O)O)cc3)cc(C)c2c1 | 0.669 | . | . | . | .
COc1ccc(/C=C2\SC(=S)N(CCCC(=O)NNC(=O)c3ccccc3O)C2=O)cc1 | . | 0.4 | 2.8 | 6.1 | 4.8
COc1ccc(C=Nn2c(-c3cccs3)n[nH]c2=S)cc1 | 0.639 | . | . | . | .
CC(=O)OCc1c(COC(C)=O)[n+](=O)c2ccccc2n1[O-] | 0.469* | 5.9 | -10.3 | 10.1 | 9.0
Oc1ccccc1Nc1nc(NCc2ccco2)c2ccccc2n1 | . | 0.0 | -2.3 | 3.5 | 2.0
CC(C)C[C@@H]1CN=C(N)N1C[C@@H]1CCCN1C[C@@H](C(C)C)N1C[C@@H](Cc2ccccc2)N(CCCC2CCCC2)C1=N | 0.46* | 0.7 | 9.7 | 0.9 | 1.9
Cc1ccc(NC(=O)Nc2cccc([N+](=O)[O-])c2)cc1F | 0.484* | 3.1 | 0.4 | 10.1 | 3.6
c1ccc(Nc2nc(NCc3ccco3)c3ccccc3n2)cc1 | 0.31* | 3.3 | 20.4 | 3.0 | 3.7
Cc1cc(SCC(=O)NN=Cc2ccc(O)cc2O)c(C)cc1Br | 0.696 | . | . | . | .
C=CCOC(=O)c1cn(CC)c2nc(C)ccc2c1=O | 0.515* | -0.8 | -8.7 | 1.6 | 1.4
CC(=NNC(=S)Nc1ccc(C)cc1)c1ccccn1 | . | . | 7.8 | 12.7* | .
O=c1c2ccccc2nc(N/N=C/c2ccc(O)cc2)n1O | . | 1.5 | -5.1 | 2.2 | 1.9
CCn1c2c(c(=N)c3c1CCC3)CCCC2 | 0.674 | 1.7 | . | 1.6 | -2.3
CC(=O)Oc1ccc(C(=O)Cc2ccccn2)c(O)c1 | 0.654 | -1.2 | 56.0* | 3.1 | 3.4
NC(CO)C(=O)NNCc1ccc(O)c(O)c1O (stereo not given) | . | 12.9* | 1.8 | 6.7 | 9.8
CC=CC(=O)Nc1cccc(C2=NOC3(C2)CC(C(N)=O)N(C(=O)c2cc([N+](=O)[O-])cc([N+](=O)[O-])c2C)C3)c1 (stereo not given) | 0.701 | . | . | . | .

Bioassay records deposited in PubChem by several laboratories.
